We go through one sequence from article PMC7862700, “An all-to-all approach to the identification of sequence-specific readers for epigenetic DNA modifications on cytosine”.

Holding throughout (test): DAPPL (digital affinity profiling via proximity ligation, sequencing); 10 mM Tris-HCl pH 7.5, 50 mM NaCl, 1 mM DTT, 4% glycerol, room temperature, 30 min; GST-TFs on glutathione beads, 16-mer random dsDNA library, 0.1% formaldehyde crosslink after washing; high values mean tight binding
Details in all cases: protein: recombinant; tags: N-terminal GST; dsDNA, one strand shown

The target in one experiment is T1, FLI1 (Homo sapiens, UniProt Q01543 1-452).
T1 sequence: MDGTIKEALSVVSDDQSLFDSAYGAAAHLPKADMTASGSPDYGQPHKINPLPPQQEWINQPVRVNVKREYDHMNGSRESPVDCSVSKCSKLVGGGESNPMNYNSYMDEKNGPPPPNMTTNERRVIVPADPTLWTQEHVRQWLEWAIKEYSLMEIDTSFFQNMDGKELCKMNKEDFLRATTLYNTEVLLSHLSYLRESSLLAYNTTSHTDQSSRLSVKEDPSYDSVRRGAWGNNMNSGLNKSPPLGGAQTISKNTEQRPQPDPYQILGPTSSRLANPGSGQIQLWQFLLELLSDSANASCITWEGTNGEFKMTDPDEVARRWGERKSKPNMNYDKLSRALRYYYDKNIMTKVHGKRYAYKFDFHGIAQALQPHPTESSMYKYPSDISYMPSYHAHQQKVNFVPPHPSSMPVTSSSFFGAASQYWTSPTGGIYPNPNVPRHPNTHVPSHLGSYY
In outline: (§1)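 Pools of DNA-barcoded human transcription factors, expressed in yeast as GST fusions on glutathione beads and combined with a tag-only sample, were incubated with 200 nmole of a 16-mer random double-stranded DNA library. Incubation took 30 min at room temperature in Tris/NaCl/DTT/glycerol buffer and was followed by washing, 0.1% formaldehyde crosslinking, proximity ligation (BsaI/T4 ligase, 1 h, 37 °C), PCR amplification and sequencing on an Illumina NextSeq500. Binding signal is the ratio of a hexamer's read frequency for a factor to its frequency for the tag-only sample.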

The next experiment deals with T2, ELK1 (Homo sapiens, UniProt P19419 1-428).
T2 sequence: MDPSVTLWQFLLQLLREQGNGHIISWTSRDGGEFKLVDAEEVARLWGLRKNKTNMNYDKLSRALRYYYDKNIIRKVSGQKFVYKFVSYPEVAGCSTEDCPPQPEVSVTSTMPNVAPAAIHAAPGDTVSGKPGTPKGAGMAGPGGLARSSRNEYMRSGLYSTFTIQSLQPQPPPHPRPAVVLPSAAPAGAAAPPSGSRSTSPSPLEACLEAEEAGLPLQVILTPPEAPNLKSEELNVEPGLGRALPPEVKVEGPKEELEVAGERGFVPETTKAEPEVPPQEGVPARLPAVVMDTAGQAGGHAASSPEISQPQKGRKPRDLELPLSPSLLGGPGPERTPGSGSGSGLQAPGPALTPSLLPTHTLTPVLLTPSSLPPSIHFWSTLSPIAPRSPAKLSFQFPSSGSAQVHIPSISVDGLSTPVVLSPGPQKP
In outline:
as §1

The next experiment deals with T3, GABPA (Homo sapiens, UniProt Q06546 1-454).
T3 sequence: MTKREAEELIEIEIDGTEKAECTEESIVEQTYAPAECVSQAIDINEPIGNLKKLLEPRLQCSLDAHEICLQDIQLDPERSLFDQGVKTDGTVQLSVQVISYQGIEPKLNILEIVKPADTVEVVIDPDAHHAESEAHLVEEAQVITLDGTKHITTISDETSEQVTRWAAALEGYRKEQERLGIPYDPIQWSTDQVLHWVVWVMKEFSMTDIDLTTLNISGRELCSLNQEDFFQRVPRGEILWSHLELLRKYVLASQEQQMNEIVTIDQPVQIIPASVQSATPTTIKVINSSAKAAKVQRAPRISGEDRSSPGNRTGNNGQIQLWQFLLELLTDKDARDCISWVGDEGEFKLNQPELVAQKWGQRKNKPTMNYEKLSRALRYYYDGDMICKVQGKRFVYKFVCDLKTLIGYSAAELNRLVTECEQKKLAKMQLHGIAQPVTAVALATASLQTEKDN
In outline:
as §1

The next experiment addresses T4, ERG (Homo sapiens, UniProt P11308 1-479).
T4 sequence: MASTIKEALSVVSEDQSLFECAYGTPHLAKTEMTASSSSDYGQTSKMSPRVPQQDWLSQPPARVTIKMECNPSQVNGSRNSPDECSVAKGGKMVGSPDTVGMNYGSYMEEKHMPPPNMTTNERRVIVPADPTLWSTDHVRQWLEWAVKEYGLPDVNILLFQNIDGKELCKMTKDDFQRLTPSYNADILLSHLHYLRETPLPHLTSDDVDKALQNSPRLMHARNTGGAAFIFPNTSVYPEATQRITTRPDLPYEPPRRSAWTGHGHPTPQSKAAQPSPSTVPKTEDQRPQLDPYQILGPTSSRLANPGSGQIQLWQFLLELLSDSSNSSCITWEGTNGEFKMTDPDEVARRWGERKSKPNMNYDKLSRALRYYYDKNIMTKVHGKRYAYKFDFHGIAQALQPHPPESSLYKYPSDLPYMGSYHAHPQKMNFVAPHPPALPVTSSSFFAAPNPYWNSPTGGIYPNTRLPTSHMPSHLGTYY
In outline:
as §1

The next experiment deals with ELF1 (Homo sapiens, UniProt P32519 1-619). In outline: as §1
Chain of ELF1 (P32519 whole entry): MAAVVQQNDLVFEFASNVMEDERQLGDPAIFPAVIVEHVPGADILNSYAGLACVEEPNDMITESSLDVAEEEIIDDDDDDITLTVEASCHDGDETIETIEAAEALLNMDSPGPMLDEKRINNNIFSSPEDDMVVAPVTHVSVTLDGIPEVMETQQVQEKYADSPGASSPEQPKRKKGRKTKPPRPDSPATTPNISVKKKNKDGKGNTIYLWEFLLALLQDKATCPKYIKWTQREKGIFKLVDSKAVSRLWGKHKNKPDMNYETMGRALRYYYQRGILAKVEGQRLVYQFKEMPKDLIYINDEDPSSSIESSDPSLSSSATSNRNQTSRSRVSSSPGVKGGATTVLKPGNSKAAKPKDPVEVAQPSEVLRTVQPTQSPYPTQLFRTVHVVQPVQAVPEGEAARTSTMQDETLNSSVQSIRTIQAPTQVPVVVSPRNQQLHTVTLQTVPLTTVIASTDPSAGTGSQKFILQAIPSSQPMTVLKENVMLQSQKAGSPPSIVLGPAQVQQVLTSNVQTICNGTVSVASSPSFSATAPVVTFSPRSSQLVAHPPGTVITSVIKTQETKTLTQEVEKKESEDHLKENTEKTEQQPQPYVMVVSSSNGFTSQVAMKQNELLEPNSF
The next experiment has as its target T5, EHF (Homo sapiens, UniProt Q9NZC4 1-300).
T5 sequence: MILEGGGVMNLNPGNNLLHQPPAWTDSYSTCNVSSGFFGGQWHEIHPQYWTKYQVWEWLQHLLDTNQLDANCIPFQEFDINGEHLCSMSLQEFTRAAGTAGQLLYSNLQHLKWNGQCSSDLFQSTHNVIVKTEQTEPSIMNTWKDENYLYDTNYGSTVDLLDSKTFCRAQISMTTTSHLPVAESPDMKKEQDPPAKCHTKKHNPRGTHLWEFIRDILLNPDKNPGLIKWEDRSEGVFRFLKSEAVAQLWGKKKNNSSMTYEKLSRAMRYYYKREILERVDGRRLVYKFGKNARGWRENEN
In outline:
as §1

In the next experiment the target is SPI1 (Homo sapiens, UniProt P17947 1-270). In outline: as §1
Another experiment addresses T6, FEV (Homo sapiens, UniProt Q99581 1-238).
T6 sequence: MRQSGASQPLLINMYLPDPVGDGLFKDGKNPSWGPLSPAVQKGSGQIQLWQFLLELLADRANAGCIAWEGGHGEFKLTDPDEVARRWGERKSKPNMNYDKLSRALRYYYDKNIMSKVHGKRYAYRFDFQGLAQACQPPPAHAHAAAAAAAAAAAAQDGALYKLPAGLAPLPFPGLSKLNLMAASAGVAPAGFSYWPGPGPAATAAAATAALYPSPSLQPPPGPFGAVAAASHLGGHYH
The gist of the method:
as §1

In a further experiment the target is ETV5 (Homo sapiens, UniProt P41161 1-510). The gist of the method: as §1
Chain of ETV5 (P41161 whole entry): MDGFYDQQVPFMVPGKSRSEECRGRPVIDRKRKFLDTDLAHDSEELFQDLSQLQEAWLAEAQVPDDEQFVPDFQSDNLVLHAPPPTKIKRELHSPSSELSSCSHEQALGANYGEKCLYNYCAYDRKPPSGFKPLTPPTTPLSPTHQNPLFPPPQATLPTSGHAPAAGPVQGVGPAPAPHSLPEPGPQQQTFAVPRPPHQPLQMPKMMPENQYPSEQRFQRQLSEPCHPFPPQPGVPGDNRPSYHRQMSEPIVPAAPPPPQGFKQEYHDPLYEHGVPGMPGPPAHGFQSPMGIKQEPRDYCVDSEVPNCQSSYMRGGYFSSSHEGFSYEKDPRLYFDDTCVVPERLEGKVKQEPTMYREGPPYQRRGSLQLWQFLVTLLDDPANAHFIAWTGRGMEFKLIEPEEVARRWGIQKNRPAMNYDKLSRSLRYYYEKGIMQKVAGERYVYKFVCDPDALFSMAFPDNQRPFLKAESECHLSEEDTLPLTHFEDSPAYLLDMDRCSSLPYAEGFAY
The next experiment has as its target T7, SPIC (Homo sapiens, UniProt Q8N5J4 1-248).
T7 sequence: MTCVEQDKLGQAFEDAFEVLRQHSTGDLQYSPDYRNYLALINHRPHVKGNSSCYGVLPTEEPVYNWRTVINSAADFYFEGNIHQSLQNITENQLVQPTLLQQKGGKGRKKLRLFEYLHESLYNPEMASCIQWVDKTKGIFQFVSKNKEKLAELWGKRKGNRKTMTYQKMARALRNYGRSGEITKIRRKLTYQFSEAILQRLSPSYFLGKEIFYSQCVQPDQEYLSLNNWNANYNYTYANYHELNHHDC
In outline:
as §1

In a further experiment the target is ELF4 (Homo sapiens, UniProt Q99607 1-663). The gist of the method: as §1
Chain of ELF4 (Q99607 whole entry): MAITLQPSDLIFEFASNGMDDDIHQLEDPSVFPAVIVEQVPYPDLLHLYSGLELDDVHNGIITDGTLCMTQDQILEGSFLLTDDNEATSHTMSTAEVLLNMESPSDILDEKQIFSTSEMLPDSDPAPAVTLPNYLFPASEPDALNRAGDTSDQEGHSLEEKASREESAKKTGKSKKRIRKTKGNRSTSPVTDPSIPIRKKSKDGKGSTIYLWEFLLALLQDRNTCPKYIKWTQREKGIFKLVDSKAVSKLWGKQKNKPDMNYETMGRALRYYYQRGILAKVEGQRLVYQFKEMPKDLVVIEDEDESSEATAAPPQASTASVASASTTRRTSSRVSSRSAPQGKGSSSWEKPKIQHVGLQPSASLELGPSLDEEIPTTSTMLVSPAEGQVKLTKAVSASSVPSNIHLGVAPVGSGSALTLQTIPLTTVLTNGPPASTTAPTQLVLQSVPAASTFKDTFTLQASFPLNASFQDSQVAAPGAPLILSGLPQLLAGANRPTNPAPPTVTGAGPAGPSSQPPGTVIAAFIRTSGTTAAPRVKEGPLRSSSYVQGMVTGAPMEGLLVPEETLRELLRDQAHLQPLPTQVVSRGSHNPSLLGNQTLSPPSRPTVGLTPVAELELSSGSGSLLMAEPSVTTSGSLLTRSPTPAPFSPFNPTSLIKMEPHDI
The next experiment has as its target ETV1 (Homo sapiens, UniProt P50549 1-477). In outline: as §1
The target of the next experiment is T8, ERF (Homo sapiens, UniProt P50548 1-548).
T8 sequence: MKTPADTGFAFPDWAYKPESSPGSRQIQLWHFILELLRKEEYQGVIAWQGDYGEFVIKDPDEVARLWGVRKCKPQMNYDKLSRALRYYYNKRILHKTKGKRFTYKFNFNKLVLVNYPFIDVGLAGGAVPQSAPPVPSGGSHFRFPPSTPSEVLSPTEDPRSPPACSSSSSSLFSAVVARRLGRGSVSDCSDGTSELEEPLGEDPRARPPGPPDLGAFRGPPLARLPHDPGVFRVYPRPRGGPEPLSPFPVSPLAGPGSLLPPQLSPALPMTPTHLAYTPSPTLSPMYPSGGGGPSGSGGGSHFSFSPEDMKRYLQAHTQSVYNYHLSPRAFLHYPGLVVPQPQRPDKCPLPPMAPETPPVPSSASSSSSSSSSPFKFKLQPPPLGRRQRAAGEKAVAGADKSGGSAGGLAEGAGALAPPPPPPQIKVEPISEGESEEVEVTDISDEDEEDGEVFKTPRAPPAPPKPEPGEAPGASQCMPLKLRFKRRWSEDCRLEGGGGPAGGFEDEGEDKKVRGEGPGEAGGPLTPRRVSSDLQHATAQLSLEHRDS
The gist of the method:
as §1

The target in another experiment is T9, SPDEF (Homo sapiens, UniProt O95238 1-335).
T9 sequence: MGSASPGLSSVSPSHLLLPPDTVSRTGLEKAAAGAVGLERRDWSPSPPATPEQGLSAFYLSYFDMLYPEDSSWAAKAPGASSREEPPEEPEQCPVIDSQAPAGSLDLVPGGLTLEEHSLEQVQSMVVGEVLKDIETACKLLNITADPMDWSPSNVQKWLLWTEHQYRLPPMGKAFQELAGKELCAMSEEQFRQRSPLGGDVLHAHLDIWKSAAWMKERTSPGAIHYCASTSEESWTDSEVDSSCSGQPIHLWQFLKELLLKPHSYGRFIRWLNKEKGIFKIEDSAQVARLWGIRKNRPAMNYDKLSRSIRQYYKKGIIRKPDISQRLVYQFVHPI
In outline: as §1

A further experiment has as its target T10, ELF5 (Homo sapiens, UniProt Q9UKW6-2 1-255).
T10 sequence: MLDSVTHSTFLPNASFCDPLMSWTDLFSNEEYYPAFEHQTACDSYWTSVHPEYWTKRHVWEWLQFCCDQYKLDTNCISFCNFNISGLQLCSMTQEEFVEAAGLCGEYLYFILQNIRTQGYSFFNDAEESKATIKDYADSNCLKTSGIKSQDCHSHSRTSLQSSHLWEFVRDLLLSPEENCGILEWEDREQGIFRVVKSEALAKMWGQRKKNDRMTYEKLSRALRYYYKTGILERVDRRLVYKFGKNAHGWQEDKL
The gist of the method: as §1

For the next experiment, the target named is T11, ETV3 (Homo sapiens, UniProt P41162-2 1-143).
T11 sequence: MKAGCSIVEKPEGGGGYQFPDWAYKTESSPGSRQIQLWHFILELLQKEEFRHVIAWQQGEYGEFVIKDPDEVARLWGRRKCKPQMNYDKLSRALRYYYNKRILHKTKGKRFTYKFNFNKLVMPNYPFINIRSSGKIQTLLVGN
In outline:
as §1

A further experiment deals with ETV6 (Homo sapiens, UniProt P41212 1-452). The gist of the method:
as §1

Chain of ETV1 (P50549 whole entry): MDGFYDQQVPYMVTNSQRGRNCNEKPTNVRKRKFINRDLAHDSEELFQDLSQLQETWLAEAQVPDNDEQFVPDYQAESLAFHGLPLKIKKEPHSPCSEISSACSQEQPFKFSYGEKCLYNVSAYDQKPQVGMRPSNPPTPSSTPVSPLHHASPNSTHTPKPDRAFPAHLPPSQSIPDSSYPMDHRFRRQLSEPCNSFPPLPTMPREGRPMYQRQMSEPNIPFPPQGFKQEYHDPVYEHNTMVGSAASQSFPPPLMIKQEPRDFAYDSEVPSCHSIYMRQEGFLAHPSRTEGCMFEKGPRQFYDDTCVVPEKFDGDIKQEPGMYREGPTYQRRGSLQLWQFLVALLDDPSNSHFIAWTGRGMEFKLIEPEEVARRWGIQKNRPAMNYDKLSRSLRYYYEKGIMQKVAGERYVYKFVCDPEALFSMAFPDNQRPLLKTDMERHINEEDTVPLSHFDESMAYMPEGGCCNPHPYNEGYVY
Chain of ETV6 (P41212 whole entry): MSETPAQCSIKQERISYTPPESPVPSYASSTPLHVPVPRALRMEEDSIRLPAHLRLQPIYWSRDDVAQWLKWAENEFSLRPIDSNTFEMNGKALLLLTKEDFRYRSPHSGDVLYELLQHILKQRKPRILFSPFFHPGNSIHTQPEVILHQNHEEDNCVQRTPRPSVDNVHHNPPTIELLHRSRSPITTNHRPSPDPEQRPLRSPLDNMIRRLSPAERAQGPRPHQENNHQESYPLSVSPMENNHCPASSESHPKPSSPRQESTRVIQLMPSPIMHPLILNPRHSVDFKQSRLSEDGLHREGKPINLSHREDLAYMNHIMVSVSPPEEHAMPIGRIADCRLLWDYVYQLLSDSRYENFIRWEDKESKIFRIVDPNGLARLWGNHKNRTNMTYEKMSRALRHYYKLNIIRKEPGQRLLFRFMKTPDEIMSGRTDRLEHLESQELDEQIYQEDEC

Consider CCCCGT, for which the binding signal with FLI1 was 1.05 fold enrichment (6-mer frequency, TF over GST control); with ELK1 it was 1.08 fold enrichment (6-mer frequency, TF over GST control); in the experiment with GABPA, 1.02 fold enrichment (6-mer frequency, TF over GST control); with ERG, 1.1 fold enrichment (6-mer frequency, TF over GST control); in the experiment with ELF1, 1.06 fold enrichment (6-mer frequency, TF over GST control); in the experiment with EHF, 1.13 fold enrichment (6-mer frequency, TF over GST control). The binding signal in the experiment with SPI1 was 1.1 fold enrichment (6-mer frequency, TF over GST control); in the experiment with FEV it was 1.01 fold enrichment (6-mer frequency, TF over GST control); in the experiment with ETV5 it was 1.03 fold enrichment (6-mer frequency, TF over GST control); in the experiment with SPIC, 1.05 fold enrichment (6-mer frequency, TF over GST control); with ELF4, 1.07 fold enrichment (6-mer frequency, TF over GST control); with ETV1, 1 fold enrichment (6-mer frequency, TF over GST control). The binding signal in the experiment with ERF was 1.13 fold enrichment (6-mer frequency, TF over GST control); with SPDEF it was 1 fold enrichment (6-mer frequency, TF over GST control); in the experiment with ELF5 it was 1.06 fold enrichment (6-mer frequency, TF over GST control); with ETV3, 1.06 fold enrichment (6-mer frequency, TF over GST control); in the experiment with ETV6, 1.08 fold enrichment (6-mer frequency, TF over GST control).
